pPAFAH FP inh: inhibitors of human plasma PAF acetylhydrolase (pPAFAH); Q13093; recombinant pPAFAH, FP-rhodamine probe fluorescence polarization; inhibition, % at 3.39 µM; 330,000 compounds, 1.5% hits; AID 463082;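 active = inhibition above the mean inhibition across the screen plus 3 SD, cut at about 25% in these data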;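 note: inhibitors block binding of the rhodamine activity-based probe so polarization drops; 0% = enzyme with DMSO and 100% = wells lacking pPAFAH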
PAFAH2 inh: PAFAH2 (human) inhibition; Q99487; recombinant PAFAH2, FP-rhodamine activity probe, fluorescence polarization; inhibition, % at 3.39 µM; 340,000 compounds, 0.99% hits; AID 492956;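 active = inhibition above the mean over all tested compounds plus 3 SD, cut at about 30% in these data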;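 note: inhibitors block probe labeling of enzyme so polarization drops; 0% = enzyme with DMSO and 100% = wells lacking PAFAH2 protein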
PAFAH1B2 FP inh: PAFAH1B2 (human) inhibition. recombinant PAFAH1B2, FP-rhodamine activity probe, fluorescence polarization. P68402. AID 492953. 340,000 compounds, 1.2% hits. inhibition, % at 3.39 µM;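 active = inhibition above the mean of all tested compounds plus 3 SD, cut at about 24% in these data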;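 note: 0% = enzyme with DMSO and 100% = wells lacking PAFAH1B2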
Target sequence (P68402 whole entry, looked up): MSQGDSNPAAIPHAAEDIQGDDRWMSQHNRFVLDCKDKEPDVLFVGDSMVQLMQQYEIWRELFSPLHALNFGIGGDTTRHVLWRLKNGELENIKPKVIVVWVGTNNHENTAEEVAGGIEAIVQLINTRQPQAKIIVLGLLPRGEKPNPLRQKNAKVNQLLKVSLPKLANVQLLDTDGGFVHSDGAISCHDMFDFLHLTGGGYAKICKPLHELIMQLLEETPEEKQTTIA
Pemphigus Ab inh: inhibitors of pemphigus antibody binding to human desmoglein-3. DSG3-coupled beads, scFv-anti-DSG3-GFP binding, flow cytometry; stronger effect = lower value. binding (percent of control), % at 10 µM. 310,000 compounds, 0.48% hits;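 active = binding more than 3 SD below its plate's average and above zero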
PfM18AAP inh-1: blocks P. falciparum M18 aspartyl aminopeptidase; recombinant PfM18AAP, H-Glu-NHMec fluorogenic cleavage; inhibition, % at 7.35 µM; 290,000 compounds, 1.2% hits;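 active = inhibition above the campaign mean inhibition over all tested compounds plus 3 SD, cut at about 28% in these data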;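 note: 0% = plate median of test compound wells and 100% = 2 mM ZnCl2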
PAFAH1B3 inh: inhibitors of human PAFAH1B3. Q15102. recombinant PAFAH1B3, FP-rhodamine probe, fluorescence polarization. inhibition, % at 3.39 µM. 340,000 compounds, 0.28% hits. AID 492972;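 active = inhibition above the screen-wide average of all tested compounds plus 3 SD, cut at about 25% in these data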;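 note: 0% = enzyme with DMSO only and 100% = wells lacking PAFAH1B3 protein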
Target sequence (Q15102 whole entry, looked up): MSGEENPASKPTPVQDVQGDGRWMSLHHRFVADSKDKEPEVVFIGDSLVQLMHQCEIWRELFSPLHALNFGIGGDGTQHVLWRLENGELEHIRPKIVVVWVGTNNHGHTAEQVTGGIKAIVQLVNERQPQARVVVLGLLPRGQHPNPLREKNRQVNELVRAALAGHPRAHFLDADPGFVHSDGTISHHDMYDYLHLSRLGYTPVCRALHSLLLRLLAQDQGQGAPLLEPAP
PfM18AAP inh-2: PfM18AAP inhibition, confirmation. shares compounds with PfM18AAP inh-1. recombinant PfM18AAP, H-Glu-NHMec fluorogenic cleavage. inhibition, % at 7.35 µM. 2,400 compounds, 28% hits. AID 2170;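 active = mean inhibition over replicate wells above the hit cutoff set for the earlier primary screen, cut at about 29% in these data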;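 note: 0% = median of test compound wells and 100% = 2 mM ZnCl2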
CTSL1 confirm: Cathepsin L (human) inhibition, confirmation. shares compounds with PfM18AAP inh-1. AID 2178. purified cathepsin L1, Z-Leu-Arg-MCA fluorescence. 2,400 tested, under 10 active. inhibition, % at 5.96 µM;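 active = average inhibition across replicates above the hit cutoff set in the earlier primary screen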;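 note: 0% = median of test compound wells and 100% = Z-Phe-Ala-diazomethylketone 1 µM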
pPAFAH confirm: pPAFAH (human) inhibition, confirmed. shares compounds with pPAFAH FP inh. recombinant pPAFAH, FP-Rh probe fluorescence polarization. inhibition, % at 3.39 µM. 2,300 compounds, 72% hits;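 active = mean inhibition of the triplicate above the hit cutoff set for the earlier primary screen, cut at about 25% in these data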;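 note: 0% = enzyme with DMSO and 100% = wells lacking pPAFAH enzyme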
PAFAH1B3 conf FP: PAFAH1B3 (human) inhibition, confirmed. 390 compounds, 30% hits. inhibition, % at 3.39 µM. recombinant PAFAH1B3, FP-Rh activity-based probe, fluorescence polarization. shares compounds with PAFAH1B3 inh;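 active = average inhibition over triplicate runs above the hit cutoff set in the earlier primary screen, cut at about 25% in these data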;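 note: 0% = enzyme with DMSO and 100% = wells lacking PAFAH1B3 protein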
The depositor's hits bear a star. Hits are enriched below; roughly 3.8% of the tested compounds scored in any of these assays.

For CCOc1ccc(NC(=O)CN(c2ccc(OC)cc2)S(=O)(=O)c2cccs2)cc1 the results were pPAFAH FP inh -0.7, PAFAH2 inh 6.9, PAFAH1B2 FP inh -0.4, Pemphigus Ab inh 94.9 and PAFAH1B3 inh 0.0.
For CC(C)(C)c1ccc(OCc2ccc(C(=O)N/N=C/c3ccc(O)c(O)c3)cc2)cc1 the results were pPAFAH FP inh 43.0*, PAFAH2 inh 2.0, PAFAH1B2 FP inh -8.0, Pemphigus Ab inh 110.8, PfM18AAP inh-1 36.2*, PAFAH1B3 inh 16.6, PfM18AAP inh-2 -5.3, CTSL1 confirm -6.5 and pPAFAH confirm 73.8*.
`O=C(COC(=O)/C=C/c1ccc(C(F)(F)F)cc1)NCC1CCCO1` (configuration not stated) gave pPAFAH FP inh 7.6, PAFAH2 inh 10.1, PAFAH1B2 FP inh 0.1, Pemphigus Ab inh 19.3 and PAFAH1B3 inh -0.8.
For O=C(NCCc1ccc2c(c1)OCCO2)c1cc(S(=O)(=O)N2CCCC2)ccc1Cl the results were PAFAH2 inh -0.9, PAFAH1B2 FP inh -4.8, Pemphigus Ab inh 107.0 and PAFAH1B3 inh 6.2.
Screening O=C(NNc1nc(-c2ccc(F)cc2)cs1)c1ccccc1 returned pPAFAH FP inh 7.8, PAFAH2 inh -2.7, PAFAH1B2 FP inh -3.6, Pemphigus Ab inh 101.7, PfM18AAP inh-1 17.6 and PAFAH1B3 inh 5.4.
Screening CC(=O)N1CCN(c2ccc(NCc3ccc(-c4cccc(Cl)c4)o3)cc2)CC1 returned pPAFAH FP inh 41.5*, PAFAH2 inh 6.8, PAFAH1B2 FP inh 0.2, Pemphigus Ab inh 103.4, PAFAH1B3 inh 8.1 and pPAFAH confirm 46.1*.
Nc1ncnc2c1c(-c1ccc(Oc3ccccc3)cc1)cn2C1CCCC1 was read as pPAFAH FP inh 38.8*, PAFAH2 inh -3.0, PAFAH1B2 FP inh -7.4, Pemphigus Ab inh 102.3, PAFAH1B3 inh 3.9 and pPAFAH confirm 38.5*.
For COc1ccc(/C=N/NC(=O)c2cc(O)c(O)c(O)c2)cc1Cn1cc([N+](=O)[O-])cn1 the results were PAFAH2 inh 15.1, PAFAH1B2 FP inh 6.6, Pemphigus Ab inh 94.9, PfM18AAP inh-1 48.5*, PAFAH1B3 inh 39.4*, PfM18AAP inh-2 17.1, CTSL1 confirm -0.8 and PAFAH1B3 conf FP 8.1.
`O=C1NC(=Nc2ccccc2Cl)S/C1=C\c1cc([N+](=O)[O-])ccc1O` gave pPAFAH FP inh 40.8*, PAFAH2 inh 44.2*, PAFAH1B2 FP inh 28.1*, Pemphigus Ab inh 100.4, PfM18AAP inh-1 15.6, PAFAH1B3 inh 60.7* and pPAFAH confirm 62.7*.
For O=C(CSc1n[nH]c(-c2ccccc2)n1)c1ccc(O)c(O)c1 the results were pPAFAH FP inh 42.3*, PAFAH2 inh 23.1, PAFAH1B2 FP inh 7.2, Pemphigus Ab inh 119.9, PfM18AAP inh-1 59.7*, PAFAH1B3 inh 20.2, PfM18AAP inh-2 36.1*, CTSL1 confirm 0.3 and pPAFAH confirm 67.7*.
Screening Clc1cccc(Cl)c1COc1ccncc1 returned pPAFAH FP inh 1.3, PAFAH2 inh -5.1, PAFAH1B2 FP inh 1.4, Pemphigus Ab inh 97.8, PfM18AAP inh-1 3.4 and PAFAH1B3 inh 5.9.
For Cc1ccc(S(=O)(=O)/N=C2/NC(=O)/C(=C/c3cc([N+](=O)[O-])ccc3O)S2)cc1 the results were pPAFAH FP inh 41.4*, PAFAH2 inh 48.3*, PAFAH1B2 FP inh 60.8*, Pemphigus Ab inh 110.8, PfM18AAP inh-1 30.5*, PAFAH1B3 inh 43.8* and pPAFAH confirm 62.6*.
Screening CCN(C(=O)C(C)N1C(=O)/C(=C/c2ccco2)SC1=S)C1CCS(=O)(=O)C1 (configuration not stated) returned pPAFAH FP inh 44.4*, PAFAH2 inh 0.0, PAFAH1B2 FP inh 0.1, Pemphigus Ab inh 105.0, PfM18AAP inh-1 43.2*, PAFAH1B3 inh 8.5, PfM18AAP inh-2 -43.1, CTSL1 confirm 2.4 and pPAFAH confirm 6.9.
For O=C(COC(=O)c1ccc(Br)o1)NCc1cccs1 the results were pPAFAH FP inh 11.7, PAFAH2 inh 17.1, PAFAH1B2 FP inh 3.6, Pemphigus Ab inh 101.1, PfM18AAP inh-1 1.4 and PAFAH1B3 inh 5.8.
O=C(Nc1ccc2c(c1)CCCN2C(=O)c1cccs1)c1c(F)cccc1Cl was read as pPAFAH FP inh 2.9, PAFAH2 inh 0.2, PAFAH1B2 FP inh -1.6, PfM18AAP inh-1 -3.5 and PAFAH1B3 inh 1.7.
For O=c1c2c3c(sc2nc2n1N=C(c1cccs1)CS2)CCCC3 the results were pPAFAH FP inh -10.2, PAFAH2 inh 4.6, PAFAH1B2 FP inh -5.5, Pemphigus Ab inh 96.6, PfM18AAP inh-1 -7.8 and PAFAH1B3 inh 9.2.
`COc1ccc(C2=NN(CC(=O)Nc3cc(C)ccc3C)C(=O)CC2)cc1` gave pPAFAH FP inh 4.5, PAFAH2 inh -7.0, PAFAH1B2 FP inh -5.0, Pemphigus Ab inh 98.3, PfM18AAP inh-1 -1.1 and PAFAH1B3 inh 0.9.
For O=c1cc(-c2ccc(O)cc2)oc2c(-c3c(O)cc(O)c4c(=O)cc(-c5ccc(O)cc5)oc34)c(O)cc(O)c12 the results were pPAFAH FP inh 62.7*, PAFAH2 inh 57.3*, PAFAH1B2 FP inh 39.5*, Pemphigus Ab inh 104.6, PAFAH1B3 inh 55.8* and pPAFAH confirm 68.2*.
`CCC(Oc1ccccc1)C(=O)Nc1nnc(S(=O)(=O)N2CCCCC2)s1` (configuration not stated) gave pPAFAH FP inh 2.3, PAFAH2 inh 12.2, PAFAH1B2 FP inh 1.9, Pemphigus Ab inh 84.9, PfM18AAP inh-1 2.8 and PAFAH1B3 inh 6.7.
For COc1ccc(NC(=O)c2cccnc2)cc1 the results were pPAFAH FP inh -2.3, PAFAH2 inh 3.0, PAFAH1B2 FP inh -4.2, Pemphigus Ab inh 112.3, PfM18AAP inh-1 2.4 and PAFAH1B3 inh 6.2.
Screening Oc1cccc(C=Nc2cccc3ccccc23)c1O returned pPAFAH FP inh 75.7*, PAFAH2 inh 26.9, PAFAH1B2 FP inh 9.0, Pemphigus Ab inh 111.2, PfM18AAP inh-1 49.9*, PAFAH1B3 inh 28.3*, PfM18AAP inh-2 31.8*, CTSL1 confirm -2.4 and pPAFAH confirm 8.2.
Cc1ccc(S(=O)(=O)N2CCCC2C(=O)NCc2ccc3c(c2)OCO3)cc1 (configuration not stated) was read as pPAFAH FP inh -1.8, PAFAH2 inh -1.9, PAFAH1B2 FP inh -2.2, Pemphigus Ab inh 123.0, PfM18AAP inh-1 -8.7 and PAFAH1B3 inh -0.3.
